The panel holds about 83,000 compounds, 20% with a hit somewhere; the sample as a whole holds those more often.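 Single-dose data. Exposure time 48 hours. Values below 10 considered active.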 The source made the active and inactive calls.
Assays:
Assay in all cases: NCI-60 one-dose screen, 48 h (100 = growth as untreated, 0 = no growth, -100 = all killed)
Conditions in all cases: 10 µM unless noted
K-562 leukemia = system: K-562 leukemia
MALME-3M melanoma = system: MALME-3M melanoma
MDA-MB-231 breast = system: MDA-MB-231 breast
RXF 393 renal = system: RXF 393 renal
SF-268 CNS = system: SF-268 CNS
SF-295 CNS = system: SF-295 CNS
SF-539 CNS = system: SF-539 CNS
UACC-257 melanoma = system: UACC-257 melanoma
M14 melanoma = system: M14 melanoma
HCT-15 colon = system: HCT-15 colon
HT29 colon = system: HT29 colon
SNB-75 CNS = system: SNB-75 CNS
SNB-19 CNS = system: SNB-19 CNS
U251 CNS = system: U251 CNS
PC-3 prostate = system: PC-3 prostate
SK-MEL-5 melanoma = system: SK-MEL-5 melanoma
UACC-62 melanoma = system: UACC-62 melanoma
LOX IMVI melanoma = system: LOX IMVI melanoma
SK-MEL-28 melanoma = system: SK-MEL-28 melanoma
SK-MEL-2 melanoma = system: SK-MEL-2 melanoma

Measured: growth

CCN1CCN(/C(=N\c2sc(-c3ccccc3)nc2-c2ccccc2)c2ccccc2)CC1
inactive: K-562 leukemia 32.8% | MALME-3M melanoma 108% | MDA-MB-231 breast 79.9% | RXF 393 renal 72.1% | SF-268 CNS 89.2% | SF-295 CNS 111% | SF-539 CNS 87.8% | UACC-257 melanoma 80.4% | M14 melanoma 81.1% | HCT-15 colon 38.1% | HT29 colon 32.6% | SNB-75 CNS 89.1% | SNB-19 CNS 84.8% | U251 CNS 67.4% | PC-3 prostate 65.8% | SK-MEL-5 melanoma 93.4% | UACC-62 melanoma 55.3% | LOX IMVI melanoma 80.1% | SK-MEL-28 melanoma 80.6% | SK-MEL-2 melanoma 102%

Cc1nc(-c2cc3ccccc3oc2=O)ccc1C(=O)/C=C/c1ccccn1
inactive: MALME-3M melanoma 88.3% | MDA-MB-231 breast 12.8% | RXF 393 renal 32.3% | SF-268 CNS 78.5% | SF-295 CNS 71.1% | UACC-257 melanoma 101% | M14 melanoma 80.2% | SNB-75 CNS 56.3% | SNB-19 CNS 71.6% | PC-3 prostate 68.2% | SK-MEL-5 melanoma 95.9% | UACC-62 melanoma 71.1% | SK-MEL-28 melanoma 95.1% | SK-MEL-2 melanoma 108%
active: K-562 leukemia 7.22% | SF-539 CNS 2.25% | HCT-15 colon -33.3% | HT29 colon 2.1% | U251 CNS 8% | LOX IMVI melanoma -84.5%

COc1cc(OC)c(C2C(Cl)C(=O)N2Nc2ncnc3ccccc23)cc1OC (stereo unspecified)
inactive: K-562 leukemia 100% | MALME-3M melanoma 93.2% | MDA-MB-231 breast 87.3% | RXF 393 renal 112% | SF-268 CNS 99.2% | SF-295 CNS 102% | SF-539 CNS 104% | UACC-257 melanoma 111% | M14 melanoma 88.6% | HCT-15 colon 101% | HT29 colon 112% | SNB-75 CNS 80.5% | SNB-19 CNS 98.9% | U251 CNS 91.7% | PC-3 prostate 89.6% | SK-MEL-5 melanoma 99.3% | UACC-62 melanoma 91.7% | LOX IMVI melanoma 45.6% | SK-MEL-28 melanoma 105% | SK-MEL-2 melanoma 121%

Cn1ccnc1C(=O)/C=C/c1ccc(NC(=O)Nc2ccc(Cl)cc2)cc1
inactive: K-562 leukemia 47.6% | MALME-3M melanoma 84.2% | MDA-MB-231 breast 73.4% | RXF 393 renal 70.1% | SF-268 CNS 81.8% | SF-295 CNS 85.9% | SF-539 CNS 83.1% | UACC-257 melanoma 100% | M14 melanoma 84.4% | HCT-15 colon 47.1% | HT29 colon 93.6% | SNB-75 CNS 74.4% | SNB-19 CNS 78.9% | U251 CNS 62.6% | PC-3 prostate 78.8% | SK-MEL-5 melanoma 91.2% | UACC-62 melanoma 92.2% | SK-MEL-28 melanoma 89.9% | SK-MEL-2 melanoma 110%

CCOC(=O)c1c(Nc2ccccc2)nn2c(N)c(C#N)c(-c3ccc(F)cc3)nc12
inactive: K-562 leukemia 52.3% | MALME-3M melanoma 91.8% | MDA-MB-231 breast 78.6% | RXF 393 renal 84.9% | SF-268 CNS 85.6% | SF-295 CNS 86.5% | SF-539 CNS 88.1% | UACC-257 melanoma 101% | M14 melanoma 91.2% | HCT-15 colon 69.8% | HT29 colon 97% | SNB-75 CNS 82.4% | SNB-19 CNS 94% | U251 CNS 88.7% | PC-3 prostate 80.3% | SK-MEL-5 melanoma 88.7% | UACC-62 melanoma 84.6% | SK-MEL-28 melanoma 100% | SK-MEL-2 melanoma 100%

CCOC(=O)c1c(Nc2ccccc2)nn2c(N)c(C#N)c(-c3ccccc3)nc12
inactive: K-562 leukemia 48.5% | MALME-3M melanoma 96% | MDA-MB-231 breast 63.9% | RXF 393 renal 68.3% | SF-268 CNS 87.4% | SF-295 CNS 81.3% | SF-539 CNS 82.2% | UACC-257 melanoma 111% | M14 melanoma 89% | HCT-15 colon 52.4% | HT29 colon 92.1% | SNB-75 CNS 86.1% | SNB-19 CNS 89.4% | U251 CNS 74.6% | PC-3 prostate 76.5% | SK-MEL-5 melanoma 86.8% | UACC-62 melanoma 83.4% | SK-MEL-28 melanoma 99.4% | SK-MEL-2 melanoma 92.2%

C#C[C@]1(O)CC[C@H]2[C@@H]3CC=C4c5sc(-c6ccc(F)cn6)nc5CC[C@]4(C)[C@H]3CC[C@@]21C
active: K-562 leukemia 6.31% | RXF 393 renal -50.7% | SF-295 CNS -70.6% | SF-539 CNS -45.8% | UACC-257 melanoma -31.8% | SNB-75 CNS -13.2% | UACC-62 melanoma 0.399% | SK-MEL-28 melanoma -28.5% | SK-MEL-2 melanoma -28.4%
inactive: MALME-3M melanoma 67.6% | MDA-MB-231 breast 17.1% | SF-268 CNS 23% | M14 melanoma 36.7% | HCT-15 colon 30.5% | HT29 colon 38.3% | SNB-19 CNS 31.5% | U251 CNS 15.7% | PC-3 prostate 24.2% | SK-MEL-5 melanoma 33.4%

Reference: PubChem BioAssay (NCI)
